From the supplement of paper PMC7669877
± gives the uncertainty stated by the source.

Tested on: Candidatus Liberibacter solanacearum in potato hairy roots
Assay: relative CLso titer (% of untreated control); higher = less inhibition of bacterial titer
Conditions: 10 µM; 72 h
Experimental: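 Primary screen of ~220 Spectrum collection (MicroSource) compounds at 10 µM (0.1% DMSO) on Candidatus Liberibacter solanacearum-infected potato hairy roots in multi-well plates (Gamborg B-5 medium, vacuum infiltrated, 21 °C, dark, 72 h). CLso titer was measured by qPCR of 16S rDNA normalised to potato RPL2 (2^-ddCq), pairwise-standardised against untreated controls, averaged over two biological replicates and expressed as % of untreated.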

| Compound | relative CLso titer [%] |
| --- | --- |
| N[C@@H]1CONC1=O | 177 ± 11 |
| NC(=O)N1c2ccccc2C=Cc2ccccc21 | 58.7 ± 10 |
| O=C(O)c1cc(=O)c2c(OCC(O)COc3cccc4oc(C(=O)O)cc(=O)c34)cccc2o1 | 58 ± 9.1 |
| C[C@H]1O[C@@H](O[C@H]2[C@@H](O)C[C@H](O[C@H]3[C@@H](O)C[C@H](O[C@H]4CC[C@@]5(C)[C@H](CC[C@@H]6[C@@H]5C[C@@H](O)[C@]5(C)[C@@H](C7=CC(=O)OC7)CC[C@]65O)C4)O[C@@H]3C)O[C@@H]2C)C[C@H](O)[C@@H]1O | 86.7 ± 7.9 |
| OCC(S)CS (centres undefined) | 67.2 ± 36 |
| CC1=C(C(=O)O)N2C(=O)[C@@H](NC(=O)[C@H](N)c3ccccc3)[C@H]2SC1 | 87.1 ± 16 |
| CC(=O)Nc1nnc(S(N)(=O)=O)s1 | 74.1 ± 19 |
| O=C(O)Cc1ccccc1Nc1c(Cl)cccc1Cl | 151 ± 55 |
| CO[C@@]12[C@H](COC(N)=O)C3=C(C(=O)C(C)=C(N)C3=O)N1C[C@@H]1N[C@@H]12 | 85 ± 10 |
| COc1ccc(O)cc1 | 173 ± 58 |
| C[C@]12CC[C@@H]3c4ccc(OC(=O)c5ccccc5)cc4CC[C@H]3[C@@H]1CC[C@@H]2O | 155 ± 66 |
| CCN(CC)C(=O)[C@@]1(c2ccccc2)C[C@H]1CN | 48.9 ± 6 |
| CC(=O)OCC(=O)[C@@]1(O)[C@H](C)C[C@H]2[C@@H]3CCC4=CC(=O)C=C[C@]4(C)[C@@]3(F)[C@@H](O)C[C@@]21C | 101 ± 39 |
| CC/C(=C(/CC)c1ccc(O)cc1)c1ccc(O)cc1 | 94.4 ± 41 |
| Cc1ccc(S(=O)(=O)NC(=O)NN2CCCCCC2)cc1 | 83.2 ± 12 |
| O=C(O)c1ccccc1C(=O)Nc1ccc(S(=O)(=O)Nc2nccs2)cc1 | 102 ± 3.3 |
| O=S(=O)(O)CCS | 110 ± 3.6 |

| Compound | relative CLso titer [%] |
| --- | --- |
| CC(=O)OCC[N+](C)(C)C | 96.2 ± 31 |
| O=C(O)CN(CCN(CC(=O)O)CC(=O)O)CC(=O)O | 228 ± 120 |
| CC(=O)O[C@]1(C(C)=O)CC[C@H]2[C@@H]3C=C(Cl)C4=CC(=O)[C@@H]5C[C@@H]5[C@]4(C)[C@H]3CC[C@@]21C | 114 ± 4.7 |
| C[C@H]1O[C@@H](O[C@H]2[C@@H](O)C[C@H](O[C@H]3[C@@H](O)C[C@H](O[C@H]4CC[C@@]5(C)[C@H](CC[C@@H]6[C@@H]5CC[C@]5(C)[C@@H](C7=CC(=O)OC7)CC[C@]65O)C4)O[C@@H]3C)O[C@@H]2C)C[C@H](O)[C@@H]1O | 231 ± 140 |
| CC12CC3CC(C)(C1)CC(N)(C3)C2 | 63.3 ± 31 |
| O=C(O)CCC(=O)OC[C@@H](NC(=O)C(Cl)Cl)[C@H](O)c1ccc([N+](=O)[O-])cc1 | 49.1 ± 3.2 |
| CCn1nc(C(=O)O)c(=O)c2cc3c(cc21)OCO3 | 28.6 ± 0.62 |
| C/C=C(/C(=C/C)c1ccc(O)cc1)c1ccc(O)cc1 | 108 ± 17 |
| CC1(C)OC(=O)C(OCC2CC2)=C1c1ccc(S(C)(=O)=O)cc1 | 53.8 ± 6.5 |
| CN(C)[C@@H]1C(O)=C(C(N)=O)C(=O)[C@@]2(O)C(O)=C3C(=O)c4c(O)ccc(Cl)c4[C@@H](O)[C@H]3C[C@@H]12 | 173 ± 42 |
| Nc1ccc(S(=O)(=O)Nc2cnc3ccccc3n2)cc1 | 80.23 ± 0.64 |
| OCCN(CCO)c1nc(N2CCCCC2)c2nc(N(CCO)CCO)nc(N3CCCCC3)c2n1 | 107 ± 26 |
| Cc1cc(O)cc(C)c1Cl | 30.8 ± 2.8 |
| CN(C)CCOC(=O)C(c1ccccc1)C1(O)CCCC1 (centres undefined) | 23.4 ± 4.1 |
| Nc1ccc(S(=O)(=O)Nc2ccc(Cl)nn2)cc1 | 52.4 ± 4.8 |
| CC(=O)OCC(=O)[C@H]1CC[C@H]2[C@@H]3CCC4=CC(=O)CC[C@]4(C)[C@H]3CC[C@]12C | 104 ± 18 |
| C[C@]12CCC(=O)C=C1CC[C@@H]1[C@@H]2[C@@H](O)C[C@@]2(C)[C@H]1CC[C@]2(O)C(=O)CO | 94.9 ± 25 |
